Calls of active or inactive are those of the source. How the source made its calls: active means hit-call score of the fitted dose curve at least 0.9, where 1 is the maximum; inactive means score below 0.9.
Columns and labels:
[1] = target: CCAAT/enhancer-binding protein beta (Homo sapiens) (UniProt P17676); assay: ATG_C_EBP_CIS: Attagene CIS-FACTORIAL HepG2 Assay for human CCAAT/Enhancer Binding Protein (C/EBP) beta (AID 2282927); settings: HepG2 Attagene cis-factorial transcription factor reporter; actives raise or lower the signal
Chain of CCAAT/enhancer-binding protein beta (Homo sapiens) (P17676 whole entry, looked up, the tested form may be a part): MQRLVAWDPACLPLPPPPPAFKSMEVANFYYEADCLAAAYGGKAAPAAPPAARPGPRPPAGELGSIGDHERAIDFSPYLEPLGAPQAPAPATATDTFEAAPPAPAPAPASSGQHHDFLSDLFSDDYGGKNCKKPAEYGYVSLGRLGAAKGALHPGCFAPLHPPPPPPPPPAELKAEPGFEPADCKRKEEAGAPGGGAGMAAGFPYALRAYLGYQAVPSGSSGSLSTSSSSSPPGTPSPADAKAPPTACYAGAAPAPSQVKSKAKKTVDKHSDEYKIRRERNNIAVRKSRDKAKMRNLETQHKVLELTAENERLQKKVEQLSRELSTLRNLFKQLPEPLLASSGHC
Method in brief: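 Chemical-treated HepG2 cells (24 h) bearing cis-regulated reporter constructs were processed for total RNA, then reverse transcription, PCR amplification, fluorescent primer extension and fragment analysis; gain- and loss-of-signal were fitted against DMSO.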

[2] = ATG_CMV_CIS: Attagene CIS-FACTORIAL HepG2 Assay for human CMV (Internal Marker) (AID 2282928); settings: HepG2 CMV promoter reporter, transcription factor profiling; actives raise or lower the signal;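 further: endpoint acts as a background internal control marker rather than a target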
Method in brief: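 Bidirectional fits against DMSO are applied to reporter mRNA, read by RT-PCR with capillary electrophoresis, from HepG2 cells exposed 24 h. The endpoint serves as an internal CMV background marker within the cis-factorial reporter panel.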

[3] = ATG_DR4_LXR_CIS: Attagene CIS-FACTORIAL HepG2 Assay for human Liver X Receptor (LXR), DR4 submotif (AID 2282929); settings: HepG2 Attagene DR4 cis-reporter, mRNA transcription; actives raise or lower the signal
Method in brief: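 The endpoint is DR4-element-driven reporter transcripts after 24 h chemical exposure of transfected HepG2 cells. These were measured via RT-PCR and capillary electrophoresis, and gain or loss of signal was fitted relative to DMSO controls.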

[4] = ATG_AP_1_CIS: Attagene CIS-FACTORIAL HepG2 Assay for human Activator Protein 1 (AP-1) (AID 2282931); settings: HepG2 Attagene cis-factorial AP-1 reporter mRNA; actives raise or lower the signal
Method in brief: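 Readout is reporter transcript level from endogenous transcription factor activity, quantified by RT-PCR with fluorescent primer extension and capillary electrophoresis. Transiently transfected HepG2 cells, 24 h exposure. Curves fitted both directions versus DMSO.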

[5] = ATG_AP_2_CIS: Attagene CIS-FACTORIAL HepG2 Assay for human Activator Protein 2 (AP-2) (AID 2282932); settings: HepG2 AP-2 cis-reporter, Attagene transcription factor profiling; actives raise or lower the signal
Method in brief: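 Assay in transfected HepG2 with promoter-regulated reporters, 24 h incubation after dosing. Signal is reporter mRNA fluorescence (RT-PCR, capillary electrophoresis), analysed for both increases and decreases relative to DMSO controls.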

[6] = ATG_BRE_CIS: Attagene CIS-FACTORIAL HepG2 Assay for human Bone Morphogenetic Protein (BMP) Response Element (BRE) (AID 2282933); settings: HepG2 BMP response element reporter, Attagene transcription factor profiling; actives raise or lower the signal
Method in brief: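 Gain- or loss-of-signal was derived by bidirectional fitting against DMSO controls. The signal came from reporter mRNA, measured by RT-PCR and capillary electrophoresis, in HepG2 cells transiently carrying multiple reporter units and dosed for 24 h.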

[7] = target: Transcription factor E2F1 (Homo sapiens) (UniProt Q01094); assay: ATG_E2F_CIS: Attagene CIS-FACTORIAL HepG2 Assay for human E2F Transcription Factor 1 (AID 2282935); settings: HepG2 Attagene cis-reporter, E2F reporter RNA transcripts; actives raise or lower the signal
Chain of Transcription factor E2F1 (Homo sapiens) (Q01094 whole entry, looked up): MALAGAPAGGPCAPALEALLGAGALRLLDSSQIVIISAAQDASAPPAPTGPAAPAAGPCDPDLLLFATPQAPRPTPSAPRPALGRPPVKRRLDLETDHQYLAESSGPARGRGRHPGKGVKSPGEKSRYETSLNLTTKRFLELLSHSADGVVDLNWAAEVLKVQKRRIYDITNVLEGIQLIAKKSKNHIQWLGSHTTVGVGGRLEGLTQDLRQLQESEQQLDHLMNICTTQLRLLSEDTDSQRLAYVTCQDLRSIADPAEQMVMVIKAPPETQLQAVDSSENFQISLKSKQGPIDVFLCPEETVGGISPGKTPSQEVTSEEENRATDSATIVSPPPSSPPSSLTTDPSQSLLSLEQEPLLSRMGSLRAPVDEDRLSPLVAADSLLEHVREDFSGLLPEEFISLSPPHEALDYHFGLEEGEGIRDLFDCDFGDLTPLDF
Method in brief: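 In this cis-factorial format, endogenous factor activity drives transfected reporters in HepG2; transcripts collected at 24 h are quantified by fluorescence after RT-PCR and capillary separation.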

[8] = ATG_E_Box_CIS: Attagene CIS-FACTORIAL HepG2 Assay for human Enhancer Box (E-box) (AID 2282936); settings: HepG2 E-box cis-reporter transcription, actives raise or lower the signal
Method in brief: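 Measured 24 h post-dosing in HepG2 cells transfected with multiple cis-regulated reporter units, signal being reporter mRNA induction detected by fluorescent RT-PCR with capillary electrophoresis; gain or loss fitted against DMSO.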

[9] = ATG_M_61_CIS: Attagene CIS-FACTORIAL HepG2 Assay for M61 Transcription Factor (Internal Marker) (AID 2282937); settings: HepG2 Attagene CIS-FACTORIAL M61 internal marker reporter; actives raise or lower the signal
Method in brief: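 Readout is reporter mRNA by RT-PCR, fluorescent primer extension and capillary electrophoresis, with gain or loss fitted relative to DMSO. Transfected HepG2 cells carrying endogenous-TF-driven cis reporters were exposed to chemicals for 24 hours.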

[10] = ATG_EGR_CIS: Attagene CIS-FACTORIAL HepG2 Assay for human Early Growth Response 1 (EGR1) (AID 2282938); settings: HepG2 Attagene CIS-FACTORIAL EGR reporter mRNA; actives raise or lower the signal
Method in brief: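 After 24 h compound exposure, RNA from reporter-transfected HepG2 cells was reverse-transcribed, PCR-amplified, fluorescently labelled and resolved by capillary electrophoresis. EGR1 reporter transcript changes, up or down, were fitted against DMSO, reflecting endogenous transcription-factor activity.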

[11] = ATG_Ets_CIS: Attagene CIS-FACTORIAL HepG2 Assay for human Erythroblast Transformation Specific (ETS) (AID 2282941); settings: HepG2 ETS cis-reporter transcription, actives raise or lower the signal
Method in brief: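 Endogenous transcription factor activity read as reporter mRNA via RT-PCR and capillary electrophoresis, with gain or loss fitted bidirectionally against DMSO. Human HepG2 liver cells, transiently transfected CIS reporter constructs, 24 h exposure.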

[12] = ATG_GATA_CIS: Attagene CIS-FACTORIAL HepG2 Assay for human GATA Binding Protein (AID 2282944); settings: HepG2 GATA cis-element reporter, Attagene multiplex mRNA; actives raise or lower the signal
Method in brief: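 DMSO serves as negative control and baseline for bidirectional fitting of reporter mRNA changes. HepG2 cells bearing transiently transfected cis-promoter reporters were exposed 24 h; transcripts detected via RT-PCR and capillary electrophoresis.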

[13] = ATG_GLI_CIS: Attagene CIS-FACTORIAL HepG2 Assay for human Zinc Finger Protein GLI1 (AID 2282945); settings: HepG2, Attagene cis-factorial reporter mRNA, GLI element; actives raise or lower the signal
Method in brief: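 HepG2 cells transiently transfected with cis-promoter multiplexed reporter units report endogenous transcription factor activity. After 24 h chemical exposure, reporter mRNA was quantified by RT-PCR, 6-FAM labelling, HpaI digestion and capillary electrophoresis, with bidirectional fitting against DMSO.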

[14] = ATG_ISRE_CIS: Attagene CIS-FACTORIAL HepG2 Assay for human Interferon Regulatory Factor 1 (IRF1) binding to an Interferon-Stimulated Response Element (ISRE) (AID 2282948); settings: HepG2 ISRE cis-reporter (Attagene), mRNA transcription readout; actives raise or lower the signal
Method in brief: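 Endogenous transcription factor activity read as reporter transcript abundance via RT-PCR and capillary electrophoresis. HepG2 cells transiently transfected, 24 h chemical exposure. Gain or loss fitted against DMSO baseline.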

[15] = ATG_M_32_CIS: Attagene CIS-FACTORIAL HepG2 Assay for M32 Transcription Factor (Internal Marker) (AID 2282949); settings: HepG2 Attagene cis-factorial M32 reporter, mRNA; actives raise or lower the signal;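 further: background control marker of the multiplexed CIS panel rather than a real target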
Method in brief: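 Transient MRTU transfection of HepG2; 24 h compound treatment; TriZol RNA, oligo(dT) RT, reporter PCR, 6-FAM primer extension, HpaI cut, CE. Gain/loss of signal vs DMSO.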

[16] = ATG_M_06_CIS: Attagene CIS-FACTORIAL HepG2 Assay for M06 Transcription Factor (Internal Marker) (AID 2282950); settings: HepG2 Attagene CIS-FACTORIAL M06 internal marker reporter; actives raise or lower the signal
Method in brief: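 Fluorescence-labelled RT-PCR products from cis-promoter reporter units, cut with HpaI and resolved by capillary electrophoresis, give the signal. Cells are human HepG2, dosed for 24 h. Serves as background control, fitted relative to DMSO.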

[17] = target: Hepatocyte nuclear factor 6 (Homo sapiens) (UniProt Q9UBC0); assay: ATG_HNF6_CIS: Attagene CIS-FACTORIAL HepG2 Assay for human Hepatocyte Nuclear Factor 6 (HNF6) (AID 2282952); settings: HepG2 Attagene cis-factorial HNF6 reporter transcription; actives raise or lower the signal
Chain of Hepatocyte nuclear factor 6 (Homo sapiens) (Q9UBC0 whole entry, looked up): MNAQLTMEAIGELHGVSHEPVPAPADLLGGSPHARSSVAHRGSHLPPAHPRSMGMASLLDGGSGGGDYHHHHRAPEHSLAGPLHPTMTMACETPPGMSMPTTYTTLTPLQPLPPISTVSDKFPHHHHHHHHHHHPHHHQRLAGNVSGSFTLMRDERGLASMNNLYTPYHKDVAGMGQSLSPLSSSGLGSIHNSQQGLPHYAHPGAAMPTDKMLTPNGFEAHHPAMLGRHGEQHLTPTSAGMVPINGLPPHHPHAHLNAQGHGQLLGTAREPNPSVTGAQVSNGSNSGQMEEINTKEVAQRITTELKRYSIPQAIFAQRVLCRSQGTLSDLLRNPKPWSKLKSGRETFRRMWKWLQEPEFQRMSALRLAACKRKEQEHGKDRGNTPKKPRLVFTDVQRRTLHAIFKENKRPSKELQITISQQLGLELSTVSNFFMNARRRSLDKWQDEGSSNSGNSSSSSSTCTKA
Method in brief: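 Activity values derive from bidirectional fitting against DMSO of reporter mRNA levels, measured by capillary electrophoresis of labelled RT-PCR products from HepG2 cells exposed 24 h.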

[18] = ATG_MRE_CIS: Attagene CIS-FACTORIAL HepG2 Assay for human Metal Responsive Element (MRE) (AID 2282954); settings: HepG2 MRE cis-reporter transcription, Attagene multiplex; actives raise or lower the signal
Method in brief: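 Readout: capillary electrophoresis of 6-FAM-labelled, HpaI-digested RT-PCR reporter products. System: HepG2 cells carrying transient multiplexed cis reporters, dosed 24 h. Analysis: bidirectional fit, DMSO baseline.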

[19] = ATG_PXRE_CIS: Attagene CIS-FACTORIAL HepG2 Assay for human Pregnane X Receptor Element (PXRE) (AID 2282957); settings: HepG2 Attagene CIS-FACTORIAL PXRE reporter, mRNA; actives raise or lower the signal
Method in brief: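 Fluorescent capillary electrophoresis of amplified reporter cDNA gave the signal, collected 24 h after dosing HepG2 cells that held transfected cis-element reporter constructs.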

[20] = ATG_Sox_CIS: Attagene CIS-FACTORIAL HepG2 Assay for human SRY-box transcription factor (SOX) (AID 2282960); settings: HepG2 Attagene cis-factorial SOX reporter, mRNA; actives raise or lower the signal
Method in brief: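 Reporter transcripts, measured by RT-PCR and capillary electrophoresis of labelled fragments, report endogenous SOX transcription factor activity. Transiently transfected human HepG2 cells receive chemical for 24 h; changes in either direction are fitted relative to DMSO.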

Measured: AC50

COC(C)(C)CCC[C@H](C)C/C=C/C(C)=C/C(=O)OC(C)C
active: [2] 100 µM | [3] 72.9 µM | [4] 112 µM | [6] 84.6 µM | [10] 82.3 µM | [13] 145 µM | [18] 36.6 µM | [19] 1.43 µM
inactive: all other assays above

ClCC(Cl)Cl
inactive: all assays above

C=CCO
inactive: all assays above

C[C@]12CC[C@H](O)C[C@H]1CC[C@@H]1[C@@H]2C[C@@H](O)[C@]2(C)[C@@H](C3=CC(=O)OC3)CC[C@]12O
active: [1] 2.8 µM | [2] 0.72 µM | [4] 3.46 µM | [5] 0.865 µM | [10] 2.68 µM | [11] 8.76 µM | [12] 7.98 µM | [14] 13.8 µM | [17] 5.31 µM | [18] 2.73 µM | [19] 1.87 µM
inactive: [3] | [6] | [7] | [8] | [9] | [13] | [15] | [16] | [20]

C=CC(=O)OCCCCOC(=O)C=C
active: [1] 168 µM | [2] 74 µM | [3] 52.4 µM | [4] 186 µM | [8] 70.1 µM | [10] 62.4 µM | [11] 77.3 µM | [14] 54.1 µM | [18] 64 µM | [19] 158 µM
inactive: all other assays above

CC1OC(C)OC(C)O1 (stereo not given)
inactive: all assays above

Source: PubChem BioAssay (EPA / NIEHS)
